Laboratory results reported in PubChem BioAssay (NCI).
The panel holds about 83,000 compounds, 20% with a hit somewhere; the sample as a whole holds those more often.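 Single-dose data. Exposure time 48 hours. Values below 10 considered active.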 Values without a mark were called inactive. The source made the active and inactive calls.

What follows are molecules tested on COLO 205 colon (assay: NCI-60 one-dose screen, 48 h (100 = growth as untreated, 0 = no growth, -100 = all killed)). Details: 10 µM unless noted.
Protocol: Cells are grown in 96 well plates and exposed to the test compound for 48 hours. Compounds are tested at a single concentration, which is 10^-5 M for most compounds. The reported endpoint is percent growth (GI% or GIPRCNT), where numbers from 0 - 100% represent growth inhibition, and numbers from -100% - 0 represent cell death. For example, a value of 40 represents 60% growth inhibition. A value of 0 means no net growth occurred over the course of the experiment. A value of -40 indicates 40% of cells at the beginning of the experiment died by the end of the experiment. A value of -100 means all cells are dead at the end of the experiment.
NCI-60 Human Tumor Cell Lines Screen was performed using the standard one-dose NCI protocol, which is described in more detail at https://dtp.cancer.gov/discovery_development/nci-60/default.htm.
Compounds with GIPRCNT values below 10 were considered active. Activity score was based on GIPRCNT using the following formula: […]
Score is 0 for GIPRCNT values of 100 or above, 50 for GIPRCNT values of 0, and 100 for GIPRCNT values of -100.
In the case of `CC(C)(C)n1cc(-c2ccnc(NCCCNS(=O)(=O)c3ccc(Br)cc3)c2)c(-c2cccc(O)c2)n1`, the growth is reported as -62.6% (active).
With `Clc1ccccc1-c1nc2ccccc2[nH]1` the growth was 112%.
`O=S(=O)(NCCNc1nccc(-c2c(-c3ccc(O)cc3)nc3sccn23)n1)c1cccc2ccccc12` showed a growth of 109%.
For `C=C1CCC2C3(C)COC(C)(C)OC3CCC2(C)C1C/C=C1/C(=O)OCC1Oc1ccccc1OC` (stereo not given), the growth was 102%.
For `NNc1cccc(/C=C/c2ccccc2)cc1=O`, the growth was 70.6%.
In the case of `CCN(CC)CCC(CNc1ccnc2cc(Cl)ccc12)c1ccccc1` (stereo not given), the growth is reported as -39% (active).
`Clc1cc(Cl)c2nc(-c3ccc(-c4ccc(/C=N/NC5=NCCN5)cc4)s3)cn2c1` showed a growth of 93.7%.
`COC(=O)c1cc(=O)nc(N/N=C/c2ccco2)s1` gave a growth of 116%.
In the case of `COc1ccc(C2C=C(c3ccc(OC)c(OC)c3)N=C3SC=C(C)N32)c(Br)c1` (stereo not given), the growth is reported as 108%.
With `CN(C)CC(C(=O)c1ccccc1)c1ccccc1` (stereo not given) the growth was -48% (active).
In the case of `Cn1c2ccc(Br)cc2c2c3c(c4c5ccccc5[nH]c4c21)C(=O)N(O)C3=O`, the growth is reported as -84.4% (active).
Work on `C=C[C@@H]1C[C@H](O)Cc2cc(F)ccc2N1` yielded a growth of 107%.
With `CCCCCc1cc[n+](CC(=O)c2ccc([N+](=O)[O-])cc2)cc1` the growth was -5.18% (active).
With `COc1ccc(OC)c(C2OC(c3ccc4ccccc4c3O)=NN2C(C)=O)c1` (stereo not given) the growth was 77.1%.
With `COc1cc2c(c(OC)c1OC)-c1ccc(N)c(=O)cc1[C@@H](NC(C)=O)CC2` the growth was -71.8% (active).
`Cc1ccc(-c2csc(NC(=O)CCCCl)n2)cc1` gave a growth of 112%.
With `Cc1ccc(/C=C2\CN(C(=O)CCN3CCC(=NO)CC3)C/C(=C\c3ccc(C)cc3)C2=O)cc1` the growth was -35.4% (active).
In the case of `C=C[C@@H]1C[C@@H]2Cc3cc(Cl)ccc3N1O2`, the growth is reported as 94.3%.
`C=C[C@@H]1C[C@H](O)Cc2ccccc2N1` showed a growth of 117%.
Work on `O=C(Nc1cccc(-n2cc(-c3ccncc3)c(-c3ccc(Cl)c(O)c3)n2)c1)c1ccccc1` yielded a growth of 100%.
Molecule `O=C1C2(c3ccccc3)C(c3ccccc3)=C(c3ccccc3)C1(c1ccccc1)C1CC=CC12` (stereo not given) has a growth of 112%.
Molecule `COc1ccc(S(=O)(=O)n2ccc(-c3ccc4c(c3)CCC(C)(C)O4)n2)cc1OC` has a growth of 87.1%.
For `COc1cc2c(=O)n(C3CCCCCC3)c3c4cc[nH]c4ncc3c2cc1OC`, the growth was 79.9%.
For `COc1ccc(-n2c(-c3ccccc3)c(-c3ccccc3)c3c(SCC(=O)N/N=C/c4ccc(Cl)cc4)ncnc32)cc1`, the growth was 104%.
Molecule `C/C(=C\c1ccc(OCC(=O)O)c(Cl)c1Cl)[N+](=O)[O-]` has a growth of 112%.
`COc1cc([N+](=O)[O-])c2ncccc2c1O` was tested, and the growth was -67.8% (active).
`COc1ccc2[nH]c(=O)c(/C=N/Nc3nc(-c4ccccc4)cs3)c(O)c2c1` was tested, and the growth was 106%.
For `O=C(Oc1ccccc1[N+](=O)[O-])C1CCCN1C(=O)OCc1ccccc1` (stereo not given), the growth was 115%.
For `COc1cc(-c2nn(-c3cccc(NC(=O)Nc4cc(C(F)(F)F)cc(C(F)(F)F)c4)c3)cc2-c2ccncc2)ccc1Cl`, the growth was -98.7% (active).
With `O=[N+]([O-])c1ccc(OCCCOc2ccccc2)cc1` the growth was 118%.
Molecule `COc1ccc(/C=C2\Oc3cc(OCCCN4CCCC4)ccc3C2=O)cc1` has a growth of 93.5%.
In the case of `CCOC(=O)C1CCNC(=O)C1=O` (stereo not given), the growth is reported as 114%.
Work on `Brc1cccc(-c2cc(-c3ccc4c(c3)OCCCO4)[nH]n2)c1` yielded a growth of 36.3% [25 µM].
`CCCCCCCCN(CCCCCCCC)CCCCCCNc1cc(OC)cc2cccnc12` gave a growth of 33.3%.
Molecule `Oc1ccc(Cl)cc1-c1cc(-c2ccc(F)cc2)n[nH]1` has a growth of 81.7%.
Work on `CC12CCC3C4(C)COC(c5ccco5)OC4CCC3(C)C1CC(C1=CCOC1=O)O2` (stereo not given) yielded a growth of 110%.
With `COc1ccc2c(c1)[nH]c(=O)c1c3cccc(F)c3cn21` the growth was -20.8% (active).
`CCO/C=N/C1=C(C#N)C(c2ccc(Cl)cc2)c2c(c3ccccc3n(C)c2=O)O1` (stereo not given) gave a growth of 71.5%.
`Cc1c(C(N)=O)sc2c1c(=O)n(Cc1ccccc1)c1nnc(Nc3ccccc3)n21` gave a growth of 101%.
Work on `Cc1ccc(C(=O)C2=Cc3cc4ccccc4n3Cc3cnnn32)cc1` yielded a growth of 111%.
